38 molecules from PubChem BioAssay (NCI) can be followed below.

Molecules are shown by their SMILES. The panel holds about 79,000 compounds, 15% with a hit somewhere; the sample as a whole holds those more often. Unmarked numbers belong to inactive results. Active and inactive are the calls of the source. No stated cut-off is given here; in the data, active means growth inhibition above about 70%; inactive means the rest.

A short description of assay [1]: NCI Yeast Anticancer Drug Screen. Data for the rad50 strain (AID 155).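 Further: 0% = growth of vehicle-only cultures of the same strain.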 Conditions: S. cerevisiae rad50 strain growth inhibition; at 50.0 µM; active compounds read high. The procedure, abridged:
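DNA repair mutant yeast, compound exposure, growth read-out; inhibition is taken relative to vehicle.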

The nature of assay [2]: NCI Yeast Anticancer Drug Screen. Data for the mec2-1 strain (AID 157). Conditions: S. cerevisiae mec2-1 strain, at 50.0 µM, active compounds read high. The method in brief: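 Cells of the genetically defined mec2-1 yeast strain are incubated with test compound. Inhibition of growth is calculated against vehicle-treated controls.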
Assay [3] is described as follows: NCI Yeast Anticancer Drug Screen. Data for the sgs1 mgt1 strain (AID 161).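 Further: 0% = growth of cultures given vehicle only.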 The conditions noted are these: S. cerevisiae sgs1 mgt1 strain, at 50.0 µM, active compounds read high. The method in brief: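 Genetically altered yeast, compound exposure, growth inhibition relative to vehicle.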
A short description of assay [4]: NCI Yeast Anticancer Drug Screen. Data for the cln2 rad14 strain (AID 165).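 Further: 0% = growth equal to vehicle treated cultures.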 The conditions noted are these: S. cerevisiae cln2 rad14 strain, at 50.0 µM, active compounds read high. The method in brief:
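The screen exposed genetically defined yeast (cln2 rad14) to test compounds and scored growth inhibition relative to vehicle-treated controls.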

Assay [5] in a line: NCI Yeast Anticancer Drug Screen. Data for the bub3 strain (AID 167). Conditions: S. cerevisiae bub3 mutant strain, at 50.0 µM, active compounds read high. The procedure, abridged:
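In this screen, a yeast mutant lacking normal mitotic checkpoint function is challenged with compound. Relative growth versus vehicle gives the inhibition value.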

Assay [6] in a line: NCI Yeast Anticancer Drug Screen. Data for the mlh1 rad18 strain (AID 175). The conditions noted are these: S. cerevisiae mlh1 rad18 strain growth inhibition; at 50.0 µM; active compounds read high. The procedure, abridged:
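Compound-treated yeast growth, normalised to vehicle controls. Strain bears defined DNA repair mutations.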

On to `c1ccc(CNCCNCc2ccccn2)nc1`, for which the growth inhibition in assay [1] is 25.4%; in assay [2], 7.45%; in assay [3], 16.1%; in assay [4] it was -61.1%; in assay [5], -1.15%; in assay [6] it was 16.8%.

On to `O=C(Nc1ccccc1CCl)Nc1ccccc1CCl`, for which the growth inhibition in assay [1] is -30.9%; in assay [2] it was -26.4%; in assay [3] it was -15.8%; in assay [4], 0.7%; in assay [5], -23.2%; in assay [6], -28.8%.

As for `O=C1CN(C=C2C(=O)NC(=O)NC2=O)C(=S)N1`, the growth inhibition in assay [1] was -53.8%; in assay [2], -23.7%; in assay [3] it was -43%; in assay [4], -36.7%; in assay [5], -22.3%; in assay [6] it was -71.2%.

In the case of `C/C(=N/N(CCCCN(/N=C(/C)c1ccccc1)c1ccccc1)c1ccccc1)c1ccccc1`, the growth inhibition in assay [1] is 48.5%; in assay [2], 13.2%; in assay [3], 17.1%; in assay [4], 26.3%; in assay [5], 1.55%; in assay [6] it was 39.2%.

Regarding `O=c1cccccc1Cl`, the growth inhibition in assay [1] was 14.8%; in assay [2] it was -41.6%; in assay [3] it was 20.9%; in assay [4], 5.6%; in assay [5], 40.8%; in assay [6], 11.6%.

Regarding `Nc1ccc(CP(=O)(O)O)cc1`, the growth inhibition was -8.4% in assay [1]; 14.8% in assay [2]; -3.65% in assay [3]; -8.1% in assay [4]; 16.1% in assay [5]; 24.9% in assay [6].

`CCN(CC)CCOC(=O)C(S)(c1ccccc1)C1CCCCC1` (stereo not drawn): the growth inhibition in assay [1] was 13.8%; in assay [2], -7.3%; in assay [3] it was 1%; in assay [4], -12.8%; in assay [5] it was -12.7%; in assay [6] it was 16.9%.

Consider `CC(C)CC(N)C(=O)NC(Cc1c[nH]c2ccccc12)C(N)=O` (stereo not drawn), for which the growth inhibition in assay [1] is -8.85%; in assay [2], 3.35%; in assay [3], 18.1%; in assay [4] it was -2.4%; in assay [5] it was 22.4%; in assay [6], 10.5%.

Regarding `O=C1c2c(O)cccc2C(C(=O)CCCC(=O)C2c3cccc(O)c3C(=O)c3c(O)cccc32)c2cccc(O)c21`, the growth inhibition is -1.55% in assay [1]; 13.2% in assay [2]; 3.25% in assay [3]; 19.9% in assay [4]; -15.8% in assay [5]; -0.85% in assay [6].

For `CCCCCCCCCCCC(=O)OCC1OC(n2cc(F)c(=O)[nH]c2=O)C(N)C(OC(=O)CCCCCCCCCCC)C1O` (stereo not drawn), the growth inhibition is -9% in assay [1]; -34.9% in assay [2]; -51.6% in assay [3]; 4.2% in assay [4]; -34.9% in assay [5]; -45.5% in assay [6].

With `Cc1ccc(NC(=O)c2ccccc2N)cc1`, the growth inhibition in assay [1] was -0.9%; in assay [2] it was -8.5%; in assay [3] it was -0.95%; in assay [4], -16.8%; in assay [5], -12.4%; in assay [6], 18%.

Turning to `CCCCCCCCCCCCC1CC(=O)OC1=O` (stereo not drawn), the growth inhibition in assay [1] is 3.65%; in assay [2] it was -15.4%; in assay [3], 13%; in assay [4] it was 18.1%; in assay [5], 32.5%; in assay [6], -8.85%.

Take `CC(=O)Nc1ccc(S(=O)(=O)O)nc1`: the growth inhibition in assay [1] was 0.45%; in assay [2], 5.15%; in assay [3] it was -6.8%; in assay [4], 16.8%; in assay [5] it was 7.65%; in assay [6], -6.9%.

On to `CC1=NC(C(=O)O)C(C)(C)S1` (stereo not drawn), for which the growth inhibition was 2.6% in assay [1]; -8.3% in assay [2]; -22.2% in assay [3]; -0.95% in assay [4]; -3.4% in assay [5]; -6% in assay [6].

Consider `NC1c2c(Br)sc(N3CCCC3)c2C(=O)C1O` (stereo not drawn), for which the growth inhibition in assay [1] was 8.05%; in assay [2] it was -3.5%; in assay [3], -5.25%; in assay [4], -5.35%; in assay [5], -16.4%; in assay [6], -30.3%.

As to `CCCCCCCCCCCCCC#N`, the growth inhibition in assay [1] was 5.85%; in assay [2], -3.55%; in assay [3], 3.35%; in assay [4] it was 5.25%; in assay [5], 1.65%; in assay [6], 25.8%.

In the case of `CCOc1cc2c(cc1O)CC[C@@H]1[C@@H]2CC[C@]2(C)C(OS(=O)OC3CC[C@@H]4[C@H]5CCc6cc(O)c(OCC)cc6[C@@H]5CC[C@@]34C)CC[C@@H]12` (stereo partly drawn), the growth inhibition in assay [1] is -12.8%; in assay [2] it was 0.25%; in assay [3] it was 4.8%; in assay [4] it was 26.7%; in assay [5] it was 18.6%; in assay [6], -15.5%.

`CCSC(SCC)C(NC(C)=O)C(O)C(O)COC(=O)c1ccccc1` (stereo not drawn): the growth inhibition is 6.05% in assay [1]; 17.3% in assay [2]; 17.4% in assay [3]; 12% in assay [4]; 1.35% in assay [5]; 25.2% in assay [6].

As to `COC(=O)C1=C(C)N(NC(N)=O)C(C)(O)C12CCOC2=O` (stereo not drawn), the growth inhibition in assay [1] was -3.8%; in assay [2], -2.2%; in assay [3], 2.15%; in assay [4], -56.8%; in assay [5] it was -5.95%; in assay [6] it was -14.1%.

For the molecule `Oc1ccc(O)c(CCCCCc2cc(O)ccc2O)c1`, the growth inhibition in assay [1] is 76.3% (active); in assay [2] it was 37.4%; in assay [3], 66.5%; in assay [4] it was 34.4%; in assay [5], 70.2% (active); in assay [6] it was 97.7% (active).

As for `CCNCCN(CC)CC`, the growth inhibition in assay [1] is -12.7%; in assay [2], -5.75%; in assay [3], -21.1%; in assay [4] it was 6.1%; in assay [5], 0%; in assay [6] it was -17.4%.

Take `Cc1ccc(C)c(NC(=O)C(=O)C(C(=O)c2ccc3ccccc3c2)C2OC(=O)c3ccccc32)c1` (stereo not drawn): the growth inhibition was 23.9% in assay [1]; 15.8% in assay [2]; 35.9% in assay [3]; 23.5% in assay [4]; 4.15% in assay [5]; 13.7% in assay [6].

For `CCCC(C(=O)O)C(O)(CC(=O)O)C(=O)O` (stereo not drawn), the growth inhibition was 18.6% in assay [1]; -14.6% in assay [2]; 11.4% in assay [3]; -32.1% in assay [4]; 7.85% in assay [5]; -20.6% in assay [6].

With `O=c1[nH]cc([N+](=O)[O-])c(=O)[nH]1`, the growth inhibition in assay [1] is 14.3%; in assay [2], 13.1%; in assay [3], 8.25%; in assay [4], 14.7%; in assay [5], 16.9%; in assay [6] it was 11.2%.

For the molecule `COC(=O)CCCCCCCCC(=O)OC`, the growth inhibition in assay [1] is 8.9%; in assay [2] it was 33.8%; in assay [3], 8.8%; in assay [4], 8.95%; in assay [5], 25.8%; in assay [6], 7.15%.

Regarding `CCOC(=O)Nc1nc2ccccc2n1CN1CCCCC1`, the growth inhibition is 18.5% in assay [1]; 11.1% in assay [2]; 23.4% in assay [3]; 16.4% in assay [4]; 0.2% in assay [5]; 27.2% in assay [6].

With `Cn1c(=O)c2c(ncn2CCNC(c2ccccc2)c2ccc(Br)cc2)n(C)c1=O` (stereo not drawn), the growth inhibition is 4.55% in assay [1]; 1.55% in assay [2]; 11.3% in assay [3]; -35.3% in assay [4]; 24.1% in assay [5]; 13.6% in assay [6].

Consider `Cc1cccc(C(=O)O)c1N`, for which the growth inhibition was 9.7% in assay [1]; -5.25% in assay [2]; -10.6% in assay [3]; 9.95% in assay [4]; -33.6% in assay [5]; 13.4% in assay [6].

Regarding `COC1=CC(=O)C(C2OC(=O)C(Cl)=C2Cl)=CC1=O` (stereo not drawn), the growth inhibition was 8.1% in assay [1]; 7.3% in assay [2]; -2.45% in assay [3]; -11.4% in assay [4]; 16.6% in assay [5]; 13.2% in assay [6].

On to `CCOC(=O)Nc1c(O)cccc1N1CCOCC1`, for which the growth inhibition in assay [1] is -14.1%; in assay [2], 6.65%; in assay [3] it was 25.9%; in assay [4] it was -12.1%; in assay [5] it was 7.4%; in assay [6], -1.25%.

On to `O=C(CN1C(=O)NC(c2ccccc2)(c2ccccc2)C1=O)NCCN1CCOCC1`, for which the growth inhibition in assay [1] was -1.65%; in assay [2] it was 3.9%; in assay [3], -5.95%; in assay [4], -1.6%; in assay [5], -0.1%; in assay [6], 26.1%.

On to `CC(=O)OC1C(=O)OC(=O)C1OC(C)=O` (stereo not drawn), for which the growth inhibition in assay [1] was 9.6%; in assay [2], 0.9%; in assay [3], 8.1%; in assay [4] it was 5.25%; in assay [5], 6.05%; in assay [6] it was -3.85%.

In the case of `Cc1ccccc1C(C#N)/C(=N/NC(=O)C(=O)NN)C(=O)Nc1cccc(C(F)(F)F)c1` (stereo not drawn), the growth inhibition in assay [1] is 34.1%; in assay [2] it was 10.9%; in assay [3], 14.2%; in assay [4], 23.1%; in assay [5], 0.25%; in assay [6], 21.8%.

Consider `CCOC(=O)c1nn2c(nc1=O)sc1ccc3ccccc3c12`, for which the growth inhibition in assay [1] is -22%; in assay [2], -5.7%; in assay [3], 7.8%; in assay [4], 32.1%; in assay [5], 25%; in assay [6], 2.05%.

For `C[C@H](C(O)CC(=O)C(C)(C)O)[C@H]1CC[C@@]2(C)[C@@H]3CC[C@H]4C(C)(C)[C@@H](OC5OC(COC6OC(CO)C(O)C(O)C6O)C(O)C(O)C5O)CC[C@]4(C)C3=CC[C@]12C` (stereo partly drawn), the growth inhibition was -12.7% in assay [1]; -19.3% in assay [2]; -20.2% in assay [3]; -0.05% in assay [4]; -23.4% in assay [5]; -75.8% in assay [6].

For `O=C(Cc1ccccc1)NN1C(=O)/C(=C\c2ccccc2O)SC1=Nc1ccccc1`, the growth inhibition in assay [1] is 1.15%; in assay [2], -6.3%; in assay [3] it was 31.4%; in assay [4], 13.5%; in assay [5], -6.95%; in assay [6] it was 7.25%.

On to `c1ccc2c(c1)Cc1c(Cc3csc4ccccc34)ccc3cccc-2c13`, for which the growth inhibition is -14.2% in assay [1]; -22.4% in assay [2]; -4.1% in assay [3]; 13.3% in assay [4]; -5% in assay [5]; -15.2% in assay [6].

As for `CCOP(=O)(OCC)C1C(C)N1C(=O)Nc1ccccc1` (stereo not drawn), the growth inhibition is 1.4% in assay [1]; -4.15% in assay [2]; -8.1% in assay [3]; 5% in assay [4]; -11.7% in assay [5]; -17.4% in assay [6].
